In all, about 220,000 compounds went through this assay and about 910 (0.41%) were called active. The entries come from a sample that favours actives as a whole. Potency and affinity values are given separately. Values without a mark were called inactive.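 How the source made its calls: active means primary inhibition above the hit cutoff, then over 50% inhibition at one or more dose response concentrations (cut at about 23% in these data, passing the limit was not always enough); inconclusive means conflicting primary data, or primary hits not chosen for dose response; inactive means low primary inhibition, or under 50% at every dose.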
These molecules were tested against Aminopeptidase N (Plasmodium falciparum (isolate 3D7)) (UniProt O96935) (assay: P. falciparum M1AAP inhibitors, biochemical, fluorogenic H-Leu-NHMec substrate, 1536-well (AID 1445;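 further: plate controls were DMSO full reaction for no effect and no enzyme background for full effect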)). Conditions: recombinant M1AAP, H-Leu-NHMec fluorogenic kinetic assay; at 30 µM, active compounds read high unless noted.
Chain of Aminopeptidase N (Plasmodium falciparum (isolate 3D7)) (O96935 whole entry, looked up): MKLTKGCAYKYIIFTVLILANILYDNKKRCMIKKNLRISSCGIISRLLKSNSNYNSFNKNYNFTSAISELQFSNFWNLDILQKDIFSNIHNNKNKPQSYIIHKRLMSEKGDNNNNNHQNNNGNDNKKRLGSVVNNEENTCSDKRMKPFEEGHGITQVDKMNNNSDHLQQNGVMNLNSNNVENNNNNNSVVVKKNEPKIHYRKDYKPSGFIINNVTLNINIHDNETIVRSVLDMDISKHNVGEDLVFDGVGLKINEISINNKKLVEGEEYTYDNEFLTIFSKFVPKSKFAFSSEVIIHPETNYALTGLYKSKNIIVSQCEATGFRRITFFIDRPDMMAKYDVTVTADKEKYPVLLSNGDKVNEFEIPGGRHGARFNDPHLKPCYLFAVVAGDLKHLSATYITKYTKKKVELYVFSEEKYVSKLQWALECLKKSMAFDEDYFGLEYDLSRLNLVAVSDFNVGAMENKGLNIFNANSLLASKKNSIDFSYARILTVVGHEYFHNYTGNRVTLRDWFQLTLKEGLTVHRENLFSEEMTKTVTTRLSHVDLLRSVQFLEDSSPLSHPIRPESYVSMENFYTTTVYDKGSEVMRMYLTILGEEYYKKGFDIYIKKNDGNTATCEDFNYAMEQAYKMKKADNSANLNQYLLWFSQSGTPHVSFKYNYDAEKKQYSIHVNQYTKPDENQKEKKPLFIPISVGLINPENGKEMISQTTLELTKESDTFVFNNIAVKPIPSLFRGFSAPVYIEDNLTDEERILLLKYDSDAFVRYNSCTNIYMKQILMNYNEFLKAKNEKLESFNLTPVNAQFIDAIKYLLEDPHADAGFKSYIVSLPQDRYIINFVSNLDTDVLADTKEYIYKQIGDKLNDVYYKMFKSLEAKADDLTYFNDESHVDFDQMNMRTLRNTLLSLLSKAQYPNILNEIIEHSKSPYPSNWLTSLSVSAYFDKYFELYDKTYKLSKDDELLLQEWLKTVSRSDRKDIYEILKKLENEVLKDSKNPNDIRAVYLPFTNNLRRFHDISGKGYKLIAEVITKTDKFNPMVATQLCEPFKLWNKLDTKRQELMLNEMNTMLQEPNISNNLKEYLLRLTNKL

**Q.** Which inhibition does the source give for `Cc1cc2oc(=O)cc(CN3CCC(C)CC3)c2c(C)c1Cl` here?
**A.** The inhibition was 8.55%.

**Q.** With `CCC(=O)Nc1ccc(-c2nc3ccccc3c(=O)o2)cc1` as the molecule, how does the inhibition read?
**A.** The inhibition was 2.53%.

**Q.** With `Cc1ccc(C(=O)NCC(=O)OCC(=O)NCCc2ccccc2)s1` as the molecule, how does the inhibition read?
**A.** Its inhibition is 0.53%.

**Q.** How did the inhibition turn out when `COc1ccc(NC(=O)Cn2nnc(C(=O)NCCc3ccc(OC)c(OC)c3)c2N)c(OC)c1` was run?
**A.** The inhibition was 0.32%.

**Q.** How did the inhibition turn out when `CCOC(=O)C(=O)Nc1nnc(SCc2ccc(F)cc2)s1` was run?
**A.** The inhibition was 2.28%.

**Q.** `COc1ccc(-c2nnc(SCC(=O)Nc3cc(F)ccc3C)o2)cc1` was tested. Which inhibition did it give?
**A.** The inhibition was -0.41%.

**Q.** With `CN(C)C(=O)N1CCCC(C(=O)NCCc2ccccc2)C1` (stereo not drawn) as the molecule, how does the inhibition read?
**A.** Its inhibition is 2.4%.

**Q.** Which inhibition does the source give for `COCCNC(=S)Nc1ccc(N2CCCCC2)cc1` here?
**A.** Its inhibition is 2.09%.

**Q.** `COc1ccccc1NS(=O)(=O)c1cccc(NC(=O)Nc2ccccc2)c1` was tested. Which inhibition did it give?
**A.** The inhibition was 2.5%.

**Q.** `CC(NC(=O)c1cc(-c2ccc3c(c2)OCO3)nc2ccccc12)C(C)(C)C` (stereo not drawn) was tested. Which inhibition did it give?
**A.** Its inhibition is 3.57%.

**Q.** How did the inhibition turn out when `Cc1nc2ccc(Cl)cc2c(-c2ccccc2)c1CC(=O)O` was run?
**A.** The inhibition was 14.4%.

**Q.** Which inhibition does the source give for `Cc1csc(SCC(=O)NC2CCCCC2)n1` here?
**A.** Its inhibition is -5.21%.

**Q.** With `COc1ccc(C2NC(=S)NC(C)=C2C(=O)N2CCOCC2)cc1` (stereo not drawn) as the molecule, how does the inhibition read?
**A.** Its inhibition is 0.92%.

**Q.** With `CCOC(=O)CSc1nc2cc(C(=O)NCc3ccco3)ccc2c(=O)n1-c1ccc(F)cc1` as the molecule, how does the inhibition read?
**A.** The inhibition was 4.72%.

**Q.** How did the inhibition turn out when `O=C(CCNC(=O)c1ccccc1Cl)Nc1ccc(S(=O)(=O)Nc2ncccn2)cc1` was run?
**A.** Its inhibition is -2.53%.

**Q.** How did the inhibition turn out when `CCc1nnc(NC(=O)CN2CCN(C(=O)c3ccccc3)CC2)s1` was run?
**A.** Its inhibition is 5.2%.

**Q.** Which inhibition does the source give for `CC1(C)Cc2c(sc3c2c(N)nc(=S)n3Cc2ccc(Br)cc2)CO1` here?
**A.** The inhibition was 5.16%.

**Q.** With `CCCS(=O)(=O)NCc1ccc2c(c1)cc(C)n2C` as the molecule, how does the inhibition read?
**A.** The inhibition was 7.58%.

**Q.** With `COc1ccc(C(C)=O)cc1CSc1nncn1C` as the molecule, how does the inhibition read?
**A.** The inhibition was 4.42%.

**Q.** Which inhibition does the source give for `O=C(Nc1ccc(O)cc1C(=O)O)c1ccc2c(c1)C(=O)N(Cc1ccco1)C2=O` here?
**A.** The inhibition was 15.1%.

**Q.** Which inhibition does the source give for `CCOc1cc(C2C3=C(CCCC3=O)N(C)C3=C2C(=O)CCC3)cc(Cl)c1O` here?
**A.** The inhibition was 18.7%.

**Q.** For `Cc1ccc(C2Nc3ccc4ccccc4c3C3=C2C(=O)CC(C)(C)C3)o1` (stereo not drawn), which inhibition is on record?
**A.** The inhibition was 16%.

**Q.** Which inhibition does the source give for `CCOc1ccc(C2CC(=O)NC3=C2C(=O)CCC3)cc1Cl` (stereo not drawn) here?
**A.** The inhibition was 1.99%.

**Q.** How did the inhibition turn out when `COCCCN1C(=O)c2[nH]nc(-c3cc(C)cc(C)c3O)c2C1c1ccc(O)c(OC)c1` (stereo not drawn) was run?
**A.** Its inhibition is 6.71%.

**Q.** How did the inhibition turn out when `CCOC(=O)CN(C(=O)CNC(=O)c1ccco1)C(C(=O)NC1CCCCC1)c1cccs1` (stereo not drawn) was run?
**A.** The inhibition was 2.4%.

**Q.** With `COc1cccc(/C=N/Nc2ncnc3scc(-c4ccccc4)c23)c1O` as the molecule, how does the inhibition read?
**A.** Its inhibition is 2.95%.

**Q.** Which inhibition does the source give for `CCCS(=O)(=O)N1CCCC(C(=O)c2cccc(Cl)c2)C1` (stereo not drawn) here?
**A.** The inhibition was 2.05%.

**Q.** Which inhibition does the source give for `Cc1ccc(C(=O)N2CCN(S(=O)(=O)c3ccccc3)CC2)cc1` here?
**A.** The inhibition was 1.63%.

**Q.** How did the inhibition turn out when `C#CCOCCOCCOCCNc1nc(N2CCOCC2)nc(N2CCN(C(=O)[C@H]([C@@H](C)CC)n3cc(CCCCN)nn3)CC2)n1` was run?
**A.** Its inhibition is 0.08%.

**Q.** Which inhibition does the source give for `CCOCCCn1c(=S)[nH]c2cc(C(=O)NCCCN(CC)CC)ccc2c1=O` here?
**A.** Its inhibition is 12.3%.

**Q.** Which inhibition does the source give for `O=S(=O)(Nc1ncnc2sc3c(c12)CCC3)c1cc(F)ccc1F` here?
**A.** The inhibition was 11.3%.

**Q.** For `Cc1oc2c(C)c3oc(=O)c4c(c3cc2c1C)CCCC4`, which inhibition is on record?
**A.** The inhibition was 4.09%.

**Q.** With `CC(C)C(=O)N(c1cc2sc(=O)oc2c2ccccc12)S(=O)(=O)c1cccs1` as the molecule, how does the inhibition read?
**A.** The inhibition was 23.3% (active).

**Q.** How did the inhibition turn out when `Cc1cccc(C)c1NC(=O)CCCSc1nc2ccccc2s1` was run?
**A.** Its inhibition is -3.68%.

**Q.** `COc1ccccc1-c1ccc(SCC(=O)NCCc2ccccc2)nn1` was tested. Which inhibition did it give?
**A.** The inhibition was 10.8%.

**Q.** Which inhibition does the source give for `CN(C)/C=C(\C=O)c1onc(-c2ccccc2Cl)c1C#N` here?
**A.** Its inhibition is 6.68%.

**Q.** For `CC(=O)Nc1ccc(S(=O)(=O)NCC(=O)OCC(=O)NC(=O)c2cccn2C)cc1`, which inhibition is on record?
**A.** Its inhibition is 3.48%.

**Q.** With `O=C(Cn1nnc2ccccc21)Nc1ccccc1[N+](=O)[O-]` as the molecule, how does the inhibition read?
**A.** The inhibition was -1.91%.

**Q.** Which inhibition does the source give for `O=CN1CCN(C(=O)COc2ccc(Cl)cc2Br)CC1` here?
**A.** Its inhibition is 1.29%.

**Q.** With `Cc1ccc(S(=O)(=O)NN2C(=O)/C(=C/c3ccccn3)SC2=S)cc1` as the molecule, how does the inhibition read?
**A.** Its inhibition is 17.4%.

**Q.** For `O=C(O)c1cccc2[nH]c(C(F)(F)F)nc12`, which inhibition is on record?
**A.** The inhibition was 9.3%.

**Q.** Which inhibition does the source give for `CC(C)CC(C(=O)Nn1cnnc1)N1C(=O)c2ccccc2C1=O` (stereo not drawn) here?
**A.** The inhibition was 25.1% (active).

**Q.** How did the inhibition turn out when `CCCCN(CCCC)CC(O)CN1C(=O)NC(C)(C)C1=O` (stereo not drawn) was run?
**A.** Its inhibition is -3.19%.

**Q.** `CCOc1ccccc1C1C(C(=O)OC)=C(N)OC2=C1C(=O)CCC2` (stereo not drawn) was tested. Which inhibition did it give?
**A.** The inhibition was 3.31%.

**Q.** With `Cc1ccc(-c2cn3cccnc3n2)cc1NC(=O)c1ccc(Br)o1` as the molecule, how does the inhibition read?
**A.** The inhibition was 24.6% (active).

**Q.** Which inhibition does the source give for `COc1cccc(N2CC(O)Cn3c2nc2c3c(=O)n(CCCc3ccccc3)c(=O)n2C)c1` (stereo not drawn) here?
**A.** Its inhibition is 2.82%.

**Q.** How did the inhibition turn out when `COCCNC(=O)c1cc2cc(Br)cc(Br)c2oc1=O` was run?
**A.** Its inhibition is 2.6%.

**Q.** How did the inhibition turn out when `O=C(NC1CCCC1)C(c1ccncc1)N(Cc1cccs1)C(=O)c1csnn1` (stereo not drawn) was run?
**A.** The inhibition was 24.6% (active).

**Q.** `O=c1[nH]c2ccc(Cl)cc2c(-c2ccccc2)c1SC(=S)N1CCOCC1` was tested. Which inhibition did it give?
**A.** Its inhibition is 44%.

**Q.** Which inhibition does the source give for `CCc1nnc(NC(=O)CSc2nnc(CNC(=O)c3ccc(OC)c(OC)c3)o2)s1` here?
**A.** Its inhibition is 0.34%.

**Q.** How did the inhibition turn out when `O=C(NNC(=S)Nc1ccc(F)cc1)C1[C@H]2CCCC[C@@H]12` (stereo partly drawn) was run?
**A.** The inhibition was -16.1%.

**Q.** With `Cc1cc(C)cc(-n2cccc2/C=C2/C(=N)N3C(=NC2=O)SN=C3S(C)(=O)=O)c1` as the molecule, how does the inhibition read?
**A.** The inhibition was 18.4%.

**Q.** For `CCOC(=O)c1ccccc1NC(=O)c1cn(-c2ccc(C)c(C)c2)c(=O)c2ccccc12`, which inhibition is on record?
**A.** The inhibition was 1.24%.

**Q.** Which inhibition does the source give for `Cc1[nH]c2ccc(OC(=O)N3CCOCC3)cc2c1C(=O)OC(C)C` here?
**A.** The inhibition was 8.46%.

**Q.** Which inhibition does the source give for `COC(=O)c1cc(NS(=O)(=O)c2ccc3c(c2)CCC(=O)N3)cc(C(=O)OC)c1` here?
**A.** Its inhibition is 8.87%.

**Q.** For `COC(=O)C1=NN(C(=O)c2ccc(Br)cc2)C(O)(C(C)(C)C)C1` (stereo not drawn), which inhibition is on record?
**A.** The inhibition was 53.2%.

**Q.** Which inhibition does the source give for `C=C(C)COc1ccc2c(C)c(CC(=O)OC)c(=O)oc2c1C` here?
**A.** The inhibition was 13.3%.

**Q.** `CS(=O)(=O)c1ccc2nnn(OCC(=O)Nc3ccc(Br)cc3Br)c2c1` was tested. Which inhibition did it give?
**A.** The inhibition was 1.15%.

**Q.** How did the inhibition turn out when `COc1cc(C2c3c(-c4ccccc4O)n[nH]c3C(=O)N2Cc2ccco2)cc(OC)c1OC` (stereo not drawn) was run?
**A.** Its inhibition is 3.24%.

**Q.** With `CC(C)CCNC(=O)CNC(=S)N(Cc1ccccc1)Cc1cccnc1` as the molecule, how does the inhibition read?
**A.** The inhibition was -3.15%.

**Q.** `O=c1c(-c2ccc3c(c2)OCCO3)c(C(F)(F)F)oc2cc(O)cc(O)c12` was tested. Which inhibition did it give?
**A.** The inhibition was 24.6% (active).

**Q.** For `COc1ccc2cc1Oc1ccc(cc1)C[C@H]1c3c(cc4c(c3Oc3cc5c(cc3OC)CCN(C)[C@@H]5C2)OCO4)CCN1C`, which inhibition is on record?
**A.** Its inhibition is 2.7%.

**Q.** With `O=C(NCc1ccc2c(c1)OCO2)C1CCCN(S(=O)(=O)c2cccc3nonc23)C1` (stereo not drawn) as the molecule, how does the inhibition read?
**A.** Its inhibition is 27.8% (active).

— PubChem BioAssay AID1445 (SRMLSC, 2008)
